Source: PubChem BioAssay AID2685 (National Center for Advancing Translational Sciences (NCATS), 2010)
The whole screen tested about 320,000 compounds, of which about 2,100 (0.66%) were called active. Not shown: some 53% with an inconclusive outcome. The sample holds actives, similar compounds and a random draw of the others, so the mix is not that of the screen. The call rests on the fitted dose curve; in most records, active means well fitted inhibition curve with a large enough effect in the signal ratio, with a control signal flat (not every such curve was filed as active); inconclusive means small, poorly fitted or top-dose-only effect, or effect the other way, or a change in a side signal; inactive means flat fitted curve, though single readings scatter; the % refers to the signal ratio.

Experiment: qHTS Assay for Lipid Storage Modulators in Drosophila S3 Cells;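 on cell number change: cells counted by Cell Tracker Red CMTPX staining in the red channel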
Conditions: BODIPY lipid droplet fluorescence, 18-24 h, cells fed with added oleic acid; cell number change: measured here: cell count max response; series mostly up to 46.1 µM
Source text: NIH Molecular Libraries Probe Production Centers Network [MLPCN] NIH Chemical Genomics Center [NCGC] MLPCN Grant: 1 R03 MH085686-01 Assay Submitter (PI): Beller, Mathias; Max-Planck-Institut fur Biophysikalische Chemie NCGC Assay Overview: Storing lipids as a reservoir for energy or the anabolism of elementary metabolites is a common feature of probably all cells and is conserved from bacteria to humans. The universal cellular lipid storage organelle is the so-called lipid storage droplet (LD). Although ubiquitous, LDs share a simple structure composed of a hydrophobic core that harbors the storage lipids, which is shielded by a droplet-specific phospholipid monolayer to which proteins are attached. The current model of LD biogenesis involves an incorporation of the lipid core into the membrane leaflets of the endoplasmic reticulum (ER) followed by a subsequent budding-like maturation of a LD, which ultimately pinches off. Once released, LD volume can increase by localized lipogenesis or fusion of existing droplet. Storage lipids are re-mobilized enzymatically by lipase activity. Lipase regulation in the adipocyte is heavily studied and involves multiple components including catecholamine signaling, the LD-associated proteins Perilipin and comparative gene identification (CGI-58) and at least two lipases named hormone sensitive lipase (HSL) and adipocyte triglyceride lipase (ATGL). LD regulation outside of the adipocyte is poorly understood and only few components are known. However, there is an urgent need to learn more about ectopic fat depots as mislocalized storage of lipids, for example in the liver or muscle, is an eminent health problem associated with insulin resistance or the metabolic syndrome. We developed a laser-scanning cytometer assay to enable 1,536-well screening and combined the results of the small molecules screen with an RNAi database based on lipid storage.
Triacsin C (Sigma-Aldrich T-4540), an inhibitor of long-chain fatty acyl CoA synthetase that blocks synthesis of triglycerides, was used as a positive control for lipid under-storage. A total of 23 nL of compound solution of different concentrations were transferred to the assay plates using a Kalypsys pin tool equipped with a 1,536-pin array containing 10-nL slotted pins (FP1S10, 0.457-mm diameter, 50.8 mm long; V&P Scientific). One microliter of oleic acid (400 uM) was added, and the plate was lidded with stainless steel rubber gasket lined lids containing pinholes. […] Fluorescence was detected by excitation of the fluorophores with a 488-nm laser on an Acumen Explorer (TTP Lab Tech). The total intensity in channel 2 (500-530 nm) reflected lipid droplet accumulation. Cells were detected using channel 3 (575-640 nm) with 5-um width and 100-um depth filters. The ratio of the number of objects in PMT channel 2 over the number of objects in PMT channel 3 was also calculated. Percent activity was computed relative to an internal control (100% inhibited lipid droplet deposition due to the presence of 20 uM Triacsin C), which was added to 32 wells/plate.
Potency means the concentration at half of the fitted maximal effect.

Row | SMILES | Potency | cell number change [%]
1 | C=C(COC(C)=O)CC1CC(O)[C@]2(C)OC3CC4OC5C[C@]6(C)O[C@]7(C)CCC8OC9C[C@]%10(C)OC%11C(C)=CC(=O)OC%11CC%10OC9C[C@@H](C)C8OC7CC6O[C@]5(C)C/C=C\C4OC3CC2O1 (some centres undefined) | inactive | 
2 | COC(=O)C1=C(c2ccc(-c3ccccc3)c(F)c2)C[C@@H]2CC[C@H]1N2C(=O)NCC1CC1 | inactive | -12.8
3 | ON1C2CCCCC2N(O)C1c1ccccc1 (centres undefined) | inactive | 
4 | CCN(CC)CCN=Cc1c(O)n(CCC2=CCCCC2)c(=O)[nH]c1=O | 23.1 µM (active) | 11.2
5 | Cc1c(NC(NC(=O)CF)C(Cl)(Cl)Cl)c(=O)n(-c2ccccc2)n1C (centres undefined) | inactive | 8.45
6 | O=C(Nc1ccc(Cl)cc1C(=O)c1ccccc1)c1ccco1 | inactive | 16.6
7 | CC(C)(C)N(NC(=O)c1ccccc1)C(=O)c1ccccc1 | inactive | 1.15
8 | COc1ccc(C(=O)C2CCCN(Cc3ccc(C)s3)C2)c(OC)c1 (centres undefined) | inactive | -6.83
9 | Cc1ccc2c(c1)C1CN(C)CCC1N2C(=O)c1cccnc1Cl (centres undefined) | inactive | -4.72
10 | CN(C)c1ccc(NC(=O)CN2C(=O)CN=C(c3ccccc3)c3cc(Cl)ccc32)cc1 | inactive | 4.79
11 | c1ccc2c(NC3=NCCS3)cccc2c1 | inactive | 15.1
12 | CCOP(=S)(NN(Cc1ccccc1)C(=O)c1ccccc1)OCC | 6.51 µM (active) | -8.12
13 | CC(=O)O[C@@H]1[C@H]2CC[C@@H]3[C@]1(C[C@@H](OC(C)=O)[C@@]1(O)C([C@@H]4O[C@@H]4C1(C)C)[C@]3(C)O)C[C@@]2(C)O (some centres undefined) | inactive | -2.47
14 | CCC(C)n1c(O)c(C=NCCN2CCOCC2)c(=O)[nH]c1=S (centres undefined) | inactive | 0.504
15 | FC(F)(F)c1ccc(CNCCc2ccc3c(c2)OCO3)cc1 | inactive | 20.8
16 | O=C(Nc1ccc(Cl)cc1C(=O)c1ccccc1Cl)c1ccco1 | inactive | -6.61
17 | CCCCOc1ccc(CC2C(=O)N(C)C(=O)N(C)C2=O)cc1 | inactive | -19.6
18 | COC(=O)C1=C(c2ccccc2OCc2ccccc2)C[C@@H]2CC[C@H]1N2C(=O)NCc1ccccc1 | inactive | -13.3
19 | CCC(=NCCO)c1c(O)n(-c2ccc(Cl)cc2)c(=O)[nH]c1=O | inactive | 11.3
20 | CCN1CCN(C(=O)Cc2ccccc2OC)CC1 | inactive | 5.49
21 | CN(C)C(=O)Oc1cccc(NC(=O)c2ccccc2C(F)(F)F)c1 | inactive | -0.228
22 | O=C(Nc1ccc(OC(=O)N2CCCC2)cc1)N1CCOCC1 | inactive | 2.4
23 | COC(=O)C1=C(c2ccc(-c3ccccc3)c(F)c2)C[C@@H]2CC[C@H]1N2C(=O)NCCOc1ccccc1 | inactive | -7.31

Row | SMILES | Potency | cell number change [%]
24 | CCN(CC)CCN=Cc1c(O)n(C2CCCCCC2)c(=O)[nH]c1=O | 18.4 µM (active) | -10.3
25 | CC1=C(C(=O)Nc2ccccc2)SCCO1 | 18.4 µM (active) | -0.928
26 | COc1ccc(N2C(=O)NC(=O)/C(=C\c3ccccc3[N+](=O)[O-])C2=O)cc1 | inactive | -0.318
27 | COc1cccc(NC2=NCCCS2)c1 | inactive | 15
28 | CN1C(=O)C(Cc2cccs2)C(=O)N(C)C1=O | inactive | 1.68
29 | O=C(Nc1ccc(Cl)c(Cl)c1)c1ccco1 | 14.6 µM (active) | 4.2
30 | O=C1Nc2ccc(Br)cc2C(c2ccccc2)=NC1O (centres undefined) | inactive | 22.1
31 | CCOC(=O)c1cccc(-[n+]2c(-c3ccccc3)cc(-c3ccccc3)cc2-c2ccccc2)c1 | 13 µM (active) | -29.7
32 | CC(C)N1CCC2(CC1)NC(CO)(CO)CO2 | inactive | 2.89
33 | O=C1N(c2ccccc2)C(c2cccnc2)N2CCCN12 (centres undefined) | inactive | -11.1
34 | O=c1[nH]c(=O)n(C2CCCCC2)c(O)c1C=NCCCn1ccnc1 | inactive | 17.5
35 | CN(Cc1ccccc1)C1CCCN(C(=O)COc2ccccc2Cl)C1 (centres undefined) | inactive | 12
36 | CCC1CCCCN1C(=O)Cn1c(=O)oc2ccccc21 (centres undefined) | 1.46 µM (active) | 
37 | CCOP(=O)(OCC)C(Cc1ccccc1)NC(C)=O (centres undefined) | inactive | 6.58
38 | O=C(CN1C(=O)CN=C(c2ccccc2)c2ccccc21)NCc1ccco1 | inactive | 7.88
39 | C=C[C@@H]1C2=CCOC(=O)C2=CO[C@H]1O[C@@H]1O[C@H](CO)[C@@H](O)[C@H](O)[C@H]1O | inactive | -27.7
40 | CCN(CC)S(=O)(=O)c1cc(NC(=O)C(C)N2CC=C(c3ccccc3)CC2)ccc1C (centres undefined) | inactive | -3.32
41 | Cc1ccsc1C(=O)C1CCCN(CCO)C1 (centres undefined) | inactive | -5.68
42 | OC1(CN2CCOCC2)C2CC3CC(C2)CC1C3 (centres undefined) | 8.2 µM (active) | -6.79
43 | COc1cc(C=C2C(=O)NC(=O)NC2=O)cc(OC)c1OC | inactive | 8.46
44 | CN(C)C(=O)Oc1cccc(NC(=O)N2CCOCC2)c1 | inactive | -25
45 | C=C(C)CSc1nnc([C@@H](N)Cc2ccccc2)o1 | inactive | 2.73
46 | COC(=O)C1=C(c2ccc(-c3ccccc3)c(F)c2)C[C@@H]2CC[C@H]1N2C(=O)NC1Cc2ccccc2C1 | 7.31 µM (active) | -24.5

Row | SMILES | Potency | cell number change [%]
47 | O=C(Nc1ccc(Cl)cc1)N1CC2CC(C1)c1cccc(=O)n1C2 (centres undefined) | 1.84 µM (active) | -2.6
48 | Cn1c(O)c(C=NC2CCN(Cc3ccccc3)CC2)c(=O)[nH]c1=O | inactive | -0.367
49 | COc1ccc(C(=O)NC(=S)N2C[C@H]3C[C@H](C2)c2cccc(=O)n2C3)cc1 | inactive | 23
50 | Cc1cc(C(=O)Nc2ccccc2)nn1C(C)(C)C | inactive | 13.1
51 | Cn1c(=O)c2c(nc(N/N=C/c3c(O)n(-c4ccccc4)c(=S)[nH]c3=O)n2C)n(C)c1=O | inactive | 0.523
52 | COc1ccc(C(=O)C2CCCN(CCO)C2)c(C)c1 (centres undefined) | 0.82 µM (active) | -6.32
53 | COC(=O)C1=C(c2ccc(-c3ccccc3)c(F)c2)C[C@@H]2CC[C@H]1N2C(=O)NCCOc1ccccc1Cl | 14.6 µM (active) | -24.1
54 | Cc1cc(OC(C)C(=O)NCc2cccnc2)c2c3c(c(=O)oc2c1)CCC3 (centres undefined) | inactive | 14.6
55 | Cn1c(O)c(/C=C2\C=c3ccccc3=NC2=O)c(=O)n(C)c1=O | inactive | 5.41
56 | COc1cccc2cc(-c3cc(=O)oc4ccc(OC(=O)N(C)C)cc34)oc12 | inactive | -3.98
57 | COc1ccccc1NC1=NCCS1 | 25.9 µM (active) | -10.9
58 | CCC(=NCCO)c1c(O)n(-c2ccccc2)c(=O)[nH]c1=O | 20.6 µM (active) | -16.7
59 | CCOC(=O)c1c(C=O)c2ccccc2n1Cc1ccccc1 | inactive | 3.55
60 | O=C1CN=C(c2ccccc2)c2ccccc2N1Cc1ccc(C(F)(F)F)cc1 | inactive | 
61 | O=C(COc1ccc(Cl)cc1)N(c1ccccc1Cl)C1CN2CCC1CC2 (centres undefined) | inactive | -2.19
62 | CCOC(=O)C1(CCc2ccccc2)CCN(Cc2csc(C(C)=O)c2)CC1 | inactive | 3.18
63 | Cc1ccccc1-[n+]1c(-c2ccccc2)cc(-c2ccccc2)cc1-c1ccccc1 | 23.1 µM (active) | 
64 | COc1ccc(Oc2c(C)oc3cc(OC(=O)N(C)C)ccc3c2=O)cc1 | inactive | 27.6
65 | CCC(=NCc1ccco1)c1c(O)n(-c2ccccc2)c(=O)[nH]c1=O | inactive | 12.1
66 | CN1CCc2c([nH]c3ccccc23)C1 | inactive | -7.02
67 | O=C(NC1CN2CCC1CC2)c1cccc(Cl)c1 (centres undefined) | inactive | 20.4
68 | CCc1ccc(CNCCc2ccc(F)cc2)cc1 | inactive | -19.7
69 | O=c1c2ccccc2nc(CSc2ncnc3nc[nH]c23)n1-c1ccccc1Cl | inactive | -11.9

Row | SMILES | Potency | cell number change [%]
70 | CC1(C)COC(Nc2ccc(Cl)cc2)=N1 | inactive | 0.527
71 | CCOP(=O)(OCC)C(NC(=O)c1ccccc1)=C(Cl)Cl | inactive | 12
72 | CN1C(=O)/C(=C/c2cccn2-c2ccc3ccccc3c2)C(=O)NC1=S | 3.26 µM (active) | -19
73 | COc1ccc(-n2c(O)c(C(C)=NCCN3CCNCC3)c(=O)[nH]c2=O)cc1 | inactive | -2.05
74 | CC1(C)C2CC=C(CN3CCOCC3)C1C2 (centres undefined) | inactive | 1.35
75 | NC(=O)C1CCN(/C=C2\C(=O)NC(=O)N(Cc3ccco3)C2=O)CC1 | inactive | 6.38
76 | CNCCc1ccccc1 | inactive | -6.21
77 | COc1ccc(CC(C)NCCc2ccc(OC)c(OC)c2)cc1 (centres undefined) | inactive | 5.07
78 | Cc1ccc(N=Cc2c(O)n(C)c(=O)n(C)c2=O)cc1 | inactive | -14
79 | CCOC(=O)c1ccc(S(=O)(=O)n2c(=O)oc3ccccc32)cc1 | 20.6 µM (active) | 
80 | CC1=C(C(=O)Nc2ccccc2)S(=O)(=O)CCO1 | inactive | -13.4
81 | COc1ccccc1C(=O)C1CCCN(Cc2cnc(C)s2)C1 (centres undefined) | inactive | 3.73
82 | O=C1NC(=O)N(Cc2cccs2)C(=O)/C1=C/c1ccc(N2CCOCC2)cc1 | inactive | -3.62
83 | COc1ccc(CC(C)NC2CCCCCC2)cc1 (centres undefined) | inactive | -21
84 | CC1(O)CCN2C(=O)CCc3cccc1c32 (centres undefined) | inactive | -14.6
85 | CN1C2CCC1CC(OC(=O)c1cc(Cl)cc(Cl)c1)C2 (centres undefined) | 23.1 µM (active) | 
86 | COc1cc(/C=C2\C(=O)NC(=O)N(c3ccc(C)cc3)C2=O)cc(OC)c1O | inactive | 15
87 | COc1ccccc1CNCCc1ccc(F)cc1 | inactive | -5.32
88 | O=C(Nc1ccccc1OC(=O)N1CCCCC1)N1CCCCC1 | inactive | 3.87
89 | CC(=O)Nc1ccccc1OC(=O)N1CCOCC1 | 18.4 µM (active) | 
90 | CCCCNC(=O)CN1C(=O)CN=C(c2ccccc2)c2ccccc21 | inactive | 20.3
91 | CCOC(=O)c1ccc(N=C(c2ccccc2)c2c(O)n(C)c(=O)n(C)c2=O)cc1 | inactive | 1.32
